# Test results: PubChem BioAssay AID565 (University of Pittsburgh Molecular Library Screening Center, 2006)
# Hit rate of the full screen: of about 65,000 compounds, about 1,200 (1.8%) were called active. Shown is part of a subset that was picked to be rich in actives. Unmarked numbers belong to inactive results. No stated cut-off is given here; in the data, active means inhibition above about 50%; inactive means the rest.
# Molecular target: Gag-Pol polyprotein (Human immunodeficiency virus type 1 group M subtype B (isolate HXB2)) (UniProt P04585)
# Assay: HIV-1 RT RNase H inhibitors, primary screen, biochemical, fluorescence (AID 565)
# Conditions: RT-RNase H RNA/DNA duplex cleavage, at 10 µM, active compounds read high
row,Compound,inhibition
1,Clc1ccc(C2CC(c3cccs3)n3ncnc3N2)cc1Cl (stereo not drawn),-4.72%
2,CCOc1ccc(Nc2oc(Cc3ccccc3)nc2C#N)cc1,-28.4%
3,N#CCCn1cnc2ccccc21,-0.17%
4,Cc1cccn2c(=O)c3cc(C(=O)NCc4ccccn4)n(C)c3nc12,-10.5%
5,Cc1ccnc(N2CCC(C(=O)NC3CCCCCC3)CC2)n1,-5.09%
6,CC(C)CCNC(=O)C1CCCN(S(=O)(=O)c2ccc(F)cc2)C1 (stereo not drawn),-4.63%
7,Clc1ccc(Cc2nn3c(-c4ccncc4)nnc3s2)cc1,53.8% (active)
8,CCC(C)(C)NC(=O)C(c1cccn1C)N(Cc1ccc(C)cc1)C(=O)Cn1nnc2ccccc21 (stereo not drawn),50.2% (active)
9,CCOC(=O)c1ccn(-c2nc(-c3ccco3)cc(C(F)(F)F)n2)n1,-4.86%
10,Cc1cc(Br)ccc1NC(=O)C1CCCO1 (stereo not drawn),-14.4%
11,Cc1ccnc(N2CCCC(C(=O)Nc3cc(F)ccc3C)C2)n1 (stereo not drawn),58.3% (active)
12,CC12C(=O)N(n3cnnc3)C(=O)C1C1C=CC2C1 (stereo not drawn),1.01%
13,COc1ccc(CCNC(=O)CSc2nnc(CNC(=O)c3cccs3)o2)cc1OC,4.42%
14,CCc1nnc(NC(=O)CSc2nnc(Cc3ccccc3)n2-c2ccc(OC)cc2)s1,10.7%
15,CCCc1nnc(NC(=O)c2cc(OC)cc(OC)c2)s1,4.61%
16,CN1CCC2(CC1)NC(=O)NC2=O,-0.41%
17,COc1ccc(Cc2nnc(NC(=O)Cc3cccs3)s2)cc1,70.2% (active)
18,CC(C)(C)NC(=O)C(c1ccco1)N(Cc1ccc2c(c1)OCO2)C(=O)Cn1nnc2ccccc21 (stereo not drawn),9.38%
19,CCOCCCNC(=O)Cc1cc(=O)[nH]c(=O)[nH]1,5.5%
20,CCCC(=O)N1CCc2[nH]c3ccccc3c2C1,51.2% (active)
21,COc1ccc(CCNc2ncnc3nc[nH]c23)cc1OC,-5.66%

row,Compound,inhibition
1,CCN(Cc1ccccc1)C(=O)CSc1nc(C)cc2c1C(=O)OC2,-15.7%
2,CCOC(=O)CSc1nc2sc3c(c2c(=O)[nH]1)CC(C)(C)OC3,-2.48%
3,COc1ccccc1NC(=O)CN1CCN(S(=O)(=O)c2ccc(Br)cc2)CC1,-1.95%
4,Cc1cc(C(F)(F)F)nn1-c1nc(-c2ccco2)cc(C(F)(F)F)n1,94.4% (active)
5,CCCc1[nH]nc2c1C(c1ccc(OC)c(Cn3nc(C)c(Br)c3C)c1)C(C#N)=C(N)O2 (stereo not drawn),7.36%
6,C=C(C)Cn1c(N2CCN(CC)CC2)nc2c1c(=O)[nH]c(=O)n2C,10.6%
7,Cc1nnc(SCCCn2c(N3CCCCC3)nc3c2c(=O)[nH]c(=O)n3C)s1,-3.25%
8,N#Cc1nc(-c2ccc(OCc3ccccc3)cc2)oc1NCCCN1CCOCC1,-42.2%
9,CCOc1cccc(-c2nnc3sc(COc4ccc(OC)cc4)nn23)c1,1.27%
10,Fc1ccccc1OCCSc1nc2ccccc2o1,-31.7%
11,CCOc1ccc(NC(=O)N2CCN(CC)CC2)cc1,-4.55%
12,CCOC(=O)Cc1csc(NC(=O)Nc2ccccc2)n1,-23.4%
13,CCOc1ccc(Cn2c(SCCCCC#N)nc3c2c(=O)n(C)c(=O)n3C)cc1OCC,29.2%
14,CCOC(=O)C(C(=O)OCC)C(C#N)c1ccccc1 (stereo not drawn),-13.1%
15,CC(=O)Nc1nonc1-c1nc2ccccc2n1Cc1ccccn1,-10.2%
16,c1ccc2cc(OCCN3CCCC3)ccc2c1,-14.7%
17,Cc1ccc(-n2c(N)c(C(=O)N3CCOCC3)sc2=S)c(C)c1,79.7% (active)
18,O=C(CSC1=Nc2ccccc2C2=NC(c3ccccc3)C(=O)N12)NCC1CCCO1 (stereo not drawn),2.21%
19,CCOC(=O)c1sc(=S)n(-c2cccc(OC)c2)c1N,65.1% (active)
20,COc1ccc(Cl)cc1NC(=O)c1oc(C)nc1C,12.9%
21,COc1ccc(N2C(=O)CN=C2Nc2cccc(C)c2C)cc1OC,93.2% (active)

row,Compound,inhibition
1,CCN(CC)CCCNC(=O)c1cc(-c2cccc(Cl)c2)on1,-16%
2,CCC1(C)Cc2c(sc3nc4n(c(=O)c23)CCCS4)CO1 (stereo not drawn),-2.87%
3,COc1ccc(Nc2oc(-c3ccccc3Cl)nc2C#N)cc1,54.5% (active)
4,Cn1c(=O)[nH]c(=O)c2c1nc(Br)n2CCCCSc1nc2ccccc2o1,19.8%
5,NC(=O)C1CCN(C2OC(=O)c3ccccc32)CC1 (stereo not drawn),2.61%
6,Cc1ccc(-c2nn(-c3ccccc3)cc2CN(Cc2ccccc2)C(=O)CCC(=O)O)o1,81.7% (active)
7,Cc1nc2ccc(C(=O)N3CCSCC3)cc2s1,-8.86%
8,COc1cc2c(cc1NC(=O)CN1CCN(S(=O)(=O)c3ccc(F)cc3)CC1)oc1ccccc12,56.4% (active)
9,Cc1noc(NS(=O)(=O)c2ccc(N3CC(O)=C(c4ccccc4)C3=N)cc2)c1C,-3.39%
10,O=P(O)(CP(=O)(c1ccccc1)c1ccccc1)c1ccccc1,-16.3%
11,CCOC(=O)N1CCN(C(=O)c2cc3c(-c4ccc(Cl)cc4)nn(C)c3s2)CC1,-13.4%
12,CC1=C(C(N)=O)C(c2ccc3c(c2)OCO3)n2nc(-c3cccc(C)c3)nc2N1 (stereo not drawn),0.45%
13,CCOc1ccc(N(CC(=O)OC)S(=O)(=O)c2c(C)noc2C)cc1,-2.65%
14,COCCN(C(=O)CCC(=O)Nc1ccccn1)C(C(=O)NCCC(C)C)c1ccc(OC)cc1 (stereo not drawn),3.89%
15,Nc1cc(=O)nc(SCc2ccccc2)n1Cc1ccco1,-80.9%
16,COc1ccc(N2CCN(CCNC(=O)CCN3C(=O)COc4ccccc43)CC2)cc1,7.09%
17,O=C(NCCCN1CCN(Cc2ccccc2)CC1)C1CCN(S(=O)(=O)N2CCCC2)CC1,-16.5%
18,Cc1csc(NC(=O)CN2CCCCCC2)n1,7.02%
19,O=C(CCn1c(=S)[nH]c2ccccc2c1=O)NCCCN1CCCC1=O,-8.03%
20,CSCCC1NC2(C(=O)Nc3ccc(Cl)cc32)[C@@H]2C(=O)N(C3CCCC3)C(=O)[C@H]12 (stereo partly drawn),2.23%
21,Cc1cc(C)c(C#N)c(SCc2ccccc2C(=O)O)n1,-5.35%
